ALOX12 inh – Primary qHTS assay for inhibitors of human arachidonate 12S-lipoxygenase (ALOX12): Round 2; hit rate 1.1% among 580,000; purified 12hLO, xylenol orange hydroperoxide absorbance; AID 1671190, 2021; Polyunsaturated fatty acid lipoxygenase ALOX12 (Homo sapiens), P18054; Potency, µM (titrated, usually from 108 µM), for the others: at the top dose activity change, negative = inhibition, hits mostly inhibitors; note: % is set by controls: 0 for no effect and ±100 for the full control effect
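Purified human 12hLO (150 nM final) in 25 mM Hepes, 0.01% Triton X-100, pH 7.0 was preincubated 15 min at room temperature with compound. Then 40 uM arachidonic acid was added, 30 min. Hydroperoxide was read by Fe-XO absorbance ratio 573/405 nm.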
Glioma ERSR ind – qHTS for Inducers of the Endoplasmic Reticulum Stress Response (ERSR) in Human Glioma: qHTS; U87-MG GRP78 promoter luciferase reporter, 16 h; Potency, µM, for inactives: at the highest dose activation, most hits filed as activators; hit rate 0.02% among 420,000; note: series mostly up to about 76 µM; % of control where 0% means no effect; nearly all actives have a fitted effect of over 35% in size
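ERSR induction read as luciferase luminescence (Bright-Glo, 10 min at room temperature) in stably transfected human U87-MG glioma cells exposed to compounds for 16 h, using GRP78 as sensor.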
Sfp PPTase inh – qHTS Assay for Inhibitors of Bacillus subtilis Sfp phosphopantetheinyl transferase (PPTase) | hit rate 3.5% among 310,000 | AID 1490, 2009 | 4'-phosphopantetheinyl transferase ffp (Bacillus subtilis), Q9F4F7 | Biochemical Sfp PPTase activity, qHTS | Potency, µM, inactives show largest response in the series, negative = inhibition, actives largely listed as inhibitors;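 note: the enzyme is Sfp with the accession as filed and its product quenches rhodamine fluorescence; 0% = enzyme reaction without inhibitor and -100% = no enzyme wells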
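Fluorescence-quenching assay: 15 nM Sfp-PPTase preincubated 15 min at room temperature with compound, then 5 uM rhodamine-CoA and 12.5 uM BHQ-2-labelled YbbR peptide added. Fluorescence (ex 525/em 598 nm) read at start and after 30 min; difference gives rate.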
G9a block – qHTS Assay for Inhibitors of Histone Lysine Methyltransferase G9a. Histone-lysine N-methyltransferase EHMT2 (Homo sapiens), Q96KQ7. G9a H3K9 monomethylation, AlphaScreen, 2 h. Potency, µM (titrated, usually from 102 µM), for inactives: top-dose activity, negative = inhibition, hits mostly inhibitors. hit rate 8.8% among 350,000. AID 504332, 2011; note: % is set by controls: 0 for no effect and ±100 for the full control effect; nearly all actives have a fitted effect of over 75% in size
Target sequence (Q96KQ7 913-1193 limits assumed): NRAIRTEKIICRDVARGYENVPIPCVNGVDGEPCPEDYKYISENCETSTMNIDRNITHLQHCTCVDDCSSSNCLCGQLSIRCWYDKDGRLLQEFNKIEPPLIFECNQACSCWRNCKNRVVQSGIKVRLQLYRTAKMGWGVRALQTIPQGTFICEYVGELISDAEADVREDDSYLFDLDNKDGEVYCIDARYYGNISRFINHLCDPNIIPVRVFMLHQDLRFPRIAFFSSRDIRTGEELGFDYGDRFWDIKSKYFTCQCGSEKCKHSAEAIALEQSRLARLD
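AlphaScreen detection with an anti-monomethyl H3K9 antibody quantified product after a 2 h room-temperature reaction containing 500 nM biotinylated H3K9 peptide, 20 µM SAM and 20 nM enzyme, which had been preincubated 15 min with compound.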
VDR inhibitor – Inhibitors of the vitamin D receptor (VDR): qHTS | hit rate 0.93% among 400,000 | Vitamin D3 receptor (Homo sapiens), P11473 | Potency, µM, inactives show max response, negative = inhibition, usual class: inhibitors | VDR-SRC2-3 peptide fluorescence polarization, 2 h; note: % is set by controls: 0 for no effect and ±100 for the full control effect
Target sequence (P11473 whole entry, looked up): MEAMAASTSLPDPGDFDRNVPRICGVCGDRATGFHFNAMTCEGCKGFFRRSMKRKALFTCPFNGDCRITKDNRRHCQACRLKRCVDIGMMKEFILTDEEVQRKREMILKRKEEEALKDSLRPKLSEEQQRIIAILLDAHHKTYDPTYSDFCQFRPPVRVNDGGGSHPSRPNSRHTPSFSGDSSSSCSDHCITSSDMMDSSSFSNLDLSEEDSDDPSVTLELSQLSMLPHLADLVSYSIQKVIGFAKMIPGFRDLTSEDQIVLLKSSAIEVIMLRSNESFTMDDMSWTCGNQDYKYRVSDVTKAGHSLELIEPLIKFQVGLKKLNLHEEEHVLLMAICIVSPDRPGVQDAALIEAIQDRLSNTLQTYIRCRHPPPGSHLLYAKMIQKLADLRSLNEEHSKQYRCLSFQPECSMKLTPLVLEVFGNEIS
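Fluorescence polarization assay measuring small-molecule disruption of VDR binding to the coregulator peptide SRC2-3. Compounds were pin-transferred (23 nl) into the reagent mix and incubated 2 h at room temperature before reading.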
* hit, by the source's call; ? = inconclusive; nt = no result shown; ! = a repeat was not active; [ ] = another dose, or the depositor's remark. Only a selection was taken, and hits are over-represented in it overall. Calls come from the whole dose curve; as a rule, active = well fitted curve in the direction sought with a large enough effect; inconclusive = small, poorly fitted or top-dose-only effect, or another doubt; inactive = no such curve, though single readings can be large; an effect the other way counts as inactive or inconclusive. Potency is the fitted concentration of half-maximal effect.

SMILES	ALOX12 inh	Glioma ERSR ind	Sfp PPTase inh	G9a block	VDR inhibitor
c1ccc2sc(N3CCN(Cc4ccc5c(c4)OCO5)CC3)nc2c1	0.5%	-0.7%	?	4.9%[59 µM]	15.4%
COC(=O)c1ccc(C2/C(=C(/O)c3ccc(Cl)cc3)C(=O)C(=O)N2C2CCS(=O)(=O)C2)cc1 (stereo unspecified)	?	2.7%	0.9%	44.7µM*	1.4%
S=C(c1ccc(-c2ccc(Cl)cc2Cl)o1)N1CCCCC1	?	13.1%	56.2µM*	?	-8.1%
Cc1ccc(C(=O)NCCc2c[nH]c3ccc(Cl)cc23)cc1	-61.4%	nt	nt	nt	nt
O=C(/C=C/c1ccccc1[N+](=O)[O-])Oc1ccccc1	nt	nt	-6.2%	70.8µM*	nt
O=C(CSc1nnc(Cc2cccs2)n1Cc1ccco1)Nc1ccc(Br)cc1	56.3%	-4.3%	14.1µM*	?	-6.3%
Cc1cccc(NC(=S)N2CCN(S(=O)(=O)c3ccccc3)CC2)c1	0.0%	7.8%	3.5%	?	-5.3%
COc1ccc(OCc2nc(C#N)c(NCCN3CCOCC3)o2)cc1	19.2%	nt	nt	nt	nt
O=C1CCC(C(=O)OCc2ccc(F)cc2)=NN1	-12.6%	nt	nt	nt	nt
O=C(COC(=O)/C=C/c1cccc([N+](=O)[O-])c1)Nc1cccnc1Cl	-19.7%	-3.5%	nt	nt	-16.2%
O=C1SC(c2ccccc2)=C/C1=C\N1CCCCC1	?	4.4%	?	3.1%[0.0925 µM]	5.8%
Cc1ccc(-c2ccccc2NC(=O)CS(=O)CC(=O)Nc2ccc(C)c(Cl)c2)o1 (stereo unspecified)	39.8µM*	1.6%	6.0%	35.5µM*	44.7µM*
Cc1ccc(C(=O)C(C)OC(=O)c2nn(C)c(=O)c3ccccc23)cc1C (stereo unspecified)	3.1%	nt	nt	nt	nt
Cc1ccc(-c2nc(NCCN3CCOCC3)c3ccccc3n2)cc1	2.2%	3.8%	-1.8%	6.9%[59 µM]	-10.6%
CN(C)c1ccc(NC(=O)/C=C/c2ccccc2Cl)cc1	-24.2%	2.6%	0.7%	1.12µM*	-12.2%
O=C(CCCN1C(=O)/C(=C/c2ccccc2)SC1=S)N1CCOCC1	-29.5%	-0.4%	-7.3%	79.4µM*	-17.8%
COc1ccc(S(=O)(=O)Nc2cc(C(=O)NCCCN3CCOCC3)ccc2N2CCOCC2)cc1	?	-4.9%	8.4%	?	-3.1%
O=C1C(=Cc2cccc(O)c2O)SC(=S)N1CCCN1CCOCC1	6.31µM*	-0.5%	nt	nt	nt
O=C1N=c2ccccc2=C1c1sc(=S)n(NC(=O)c2cccc(O)c2)c1O	-29.7%	-2.1%	-15.4%	31.6µM*	-21.9%
Cc1oc(/N=C/c2c(O)ccc3ccccc23)c(C#N)c1C	nt	nt	-20.3%	1.58µM*	nt
CCOc1cc(/C=C2/C(=O)ON=C2C)ccc1OCc1ccccc1F	?	12.5%	20µM*	?	-82.6%
N#Cc1c(SCc2c(Cl)cccc2Cl)nc(N)[nH]c1=S	31.6µM*	-0.9%	nt	41.2%[12.7 µM]	?
Oc1ccc(NCc2ccccc2OCc2ccccc2Cl)cc1	6.5%	nt	nt	?	?
CCn1cc(-c2csc(N)n2)c(C)n1	-4.6%	2.4%	8.8%	13.7%[59 µM]	0.4%
CCC1(N2CCN(C)CC2)CCN(S(=O)(=O)c2ccccc2)C1 (stereo unspecified)	44.3%	nt	nt	nt	nt
SMILES	ALOX12 inh	Glioma ERSR ind	Sfp PPTase inh	G9a block	VDR inhibitor
Cc1oc(-c2ccccc2)nc1C(=O)N(C)Cc1ccc(C(N)=O)cc1	5.2%	nt	nt	nt	nt
Clc1cc2cccnc2c2ncccc12	?	-7.1%	nt	?	?
Cn1c(=O)c2nc(SCCC(=O)Nc3ccccc3)n(C)c2n(C)c1=O	-6.0%	nt	nt	nt	nt
Cc1ccc(C)c(N=Cc2ccc(N(C)C)cc2)c1	5.4%	nt	nt	nt	nt
Cc1nc(C(=O)NNC(=O)c2ccccc2)c(C(F)(F)F)o1	0.0%	-4.7%	44.7µM*	4.47µM*	5.6%
Cn1cccc1/C=N/N1CCN(c2ccccn2)CC1	?	2.8%	-82.8%	15.8µM*	-6.0%
CCN(CC)S(=O)(=O)c1ccc(N(C)CCOc2ccc(Br)cc2)nc1	-1.2%	nt	nt	nt	nt
COc1ccccc1-c1nnc(SC(C(=O)c2c[nH]c3ccccc23)c2ccccc2)n1C (stereo unspecified)	-15.2%	-6.3%	-3.2%	79.4µM*	6.6%
CC1CCC(C(C)C)[C@H](OC(=O)c2ccccc2)C1 (stereo partly specified)	nt	0.2%	12.9%	nt	0.6%
CC1=C/C(=C/N(C)C)C(=O)O1	-0.6%	-2.1%	8.3%	?	-8.0%
CC(C)C[C@H](CO)NC(=O)C[C@@H]1c2nc(NC(=O)c3ccco3)sc2C[C@@H]2[C@](C)(CO)[C@H](O)CC[C@]21C	7.7%	nt	nt	nt	nt
Cc1cc(C)c(C(=O)N2CCCC(Nc3ccc(F)cc3)C2)o1 (stereo unspecified)	8.6%	-3.2%	2.0%	79.4µM*	0.5%
Cc1cccc(C(=O)N2CCC(=O)N(C(COCc3cccc(Cl)c3)Cc3ccccc3)CC2)c1 (stereo unspecified)	?	3.1%	1.3%	79.4µM*	-9.4%
Cc1cccc(COCC(CC(C)C)N2CCN(C(=O)c3ccc(C(F)(F)F)cc3)CCC2=O)c1 (stereo unspecified)	-13.1%	2.2%	5.3%	?	-16.2%
Cc1cc(C)c(NC(=O)c2sc3nc(C)[nH]c(=O)c3c2C)c(C)c1	-5.1%	nt	-19.9%	0.9%	nt
Cc1ccc2oc(-c3ccc(Cl)c(NC(=O)c4ccc([N+](=O)[O-])o4)c3)nc2c1	17.6%	nt	nt	nt	nt
CC(C)CC(=O)Nc1cc(C(C)(C)C)ccc1O	-47.1%	nt	nt	nt	nt
Cc1ccc(CN2CCCC(C(=O)N3CCCC3)C2)cc1 (stereo unspecified)	?	-7.8%	-11.7%	10µM*	-2.4%
Cc1[nH]c2ccc(-c3nnc(SCC(=O)NCc4ccco4)n3Cc3ccccc3)cc2c1C	136.1%	-8.1%	5.2%	39.8µM*	6.6%
Cc1cccc(N(C(=O)c2snc(C(N)=O)c2N)C(C(=O)NCc2ccccc2)c2ccncc2)c1 (stereo unspecified)	-25.4%	-7.3%	14.8%	50.1µM*	-10.9%
O=C(COC(=O)/C=C/c1ccccc1)Nc1cccnc1Cl	-2.7%	-0.1%	nt	50.1µM*	-10.6%
N#Cc1cccc(NC(=O)COC(=O)CCc2nc3ccccc3c(=O)[nH]2)c1	-12.5%	3.6%	14.2%	12.6µM*	5.7%
O=C(O)C/C(=C/c1ccc(Br)cc1)c1nc2ccccc2s1	31.6µM*	nt	nt	nt	nt
Cc1ccc(NC(=S)NNC(=O)CCn2cc(C)cn2)cc1	27.6%	-4.2%	5.3%	50.1µM*	16.3%
NS(=O)(=O)c1ccc(CCNC(=O)CSc2ccsc2[N+](=O)[O-])cc1	-16.3%	-2.4%	5.0%	-43.5%	-13.6%
CCc1ccc(NC2=CC(=O)CC(c3ccco3)C2)cc1 (stereo unspecified)	?	5.3%	?	50.1µM*	12.7%
Cc1cccc(NCc2cc(C(C)(C)C)c(O)c(C(C)(C)C)c2)c1	10µM*	nt	nt	nt	nt
CCOP(=O)(OCC)c1nc(-c2ccco2)oc1NCc1ccccc1	-2.1%	nt	nt	nt	nt
